# From PMC8384837, “Expanding the binding specificity for RNA recognition by a PUF domain”
# How the values were obtained:
# Test in all cases: yeast three-hybrid, YBZ-1, SC-Leu-His + 0.5 mM 3-AT, 4 days
# Conditions in all cases: tags: N-Gal4 AD-HA kept; label: inside an RPR1-promoter hybrid RNA with tandem MS2 sites; ssRNA
# PUM1 PUF domain R5-KGS = PUM1 PUF domain R5-KGS (Homo sapiens, UniProt Q14671 828-1176, C1007K;R1008G;Q1011S)
# Summary of the method: (§1)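 The interaction score is the log change in variant frequency from input to selection. Scores were computed in log2 with a pseudocount of 1 for absent variants, using Illumina sequencing of PCR-amplified repeat regions. The input came from four days on SC-Leu and the selection from four days on SC-Leu-His + 0.5 mM 3-AT. The cells were strain YBZ-1 (LexA–MS2 coat fusion, HIS3 reporter) co-expressing Pumilio-1 PUF domain libraries and matching RNA elements from a centromeric plasmid.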
# PUM1 PUF domain R4-GWW = PUM1 PUF domain R4-GWW (Homo sapiens, UniProt Q14671 828-1176, N971G;H972W;Q975W)
# Summary of the method: as §1
# PUM1 PUF domain R4-CYP = PUM1 PUF domain R4-CYP (Homo sapiens, UniProt Q14671 828-1176, N971C;H972Y;Q975P)
# Summary of the method: as §1
# PUM1 PUF domain R4-RNY = PUM1 PUF domain R4-RNY (Homo sapiens, UniProt Q14671 828-1176, N971R;H972N;Q975Y)
# Summary of the method: as §1
# PUM1 PUF domain R4-SWP = PUM1 PUF domain R4-SWP (Homo sapiens, UniProt Q14671 828-1176, N971S;H972W;Q975P)
# Summary of the method: as §1
# PUM1 PUF domain R5-QCS = PUM1 PUF domain R5-QCS (Homo sapiens, UniProt Q14671 828-1176, C1007Q;R1008C;Q1011S)
# Summary of the method: as §1
# PUM1 PUF domain R4-SNR = PUM1 PUF domain R4-SNR (Homo sapiens, UniProt Q14671 828-1176, N971S;H972N;Q975R)
# Summary of the method: as §1
# PUM1 PUF domain R1-ARR = PUM1 PUF domain R1-ARR (Homo sapiens, UniProt Q14671 828-1176, S863A;Q867R)
# Summary of the method: as §1
# PUM1 PUF domain R5-MHA = PUM1 PUF domain R5-MHA (Homo sapiens, UniProt Q14671 828-1176, C1007M;R1008H;Q1011A)
# Summary of the method: as §1
# PUM1 PUF domain R3-RCN = PUM1 PUF domain R3-RCN (Homo sapiens, UniProt Q14671 828-1176, C935R;R936C;Q939N)
# Summary of the method: as §1
sequence,measurement,setting,value
GGCUAGAACUAGUGGAUCCCCCGGCGCCCGGCGGCUCGAGCCCGGGUAAGUGUCAAUAGUCUGCAUGCCGCCGGGCGCCAUGCCUGCAGGUCGACUCUAGAAAACAUG,binding signal,PUM1 PUF domain R5-KGS,4.66 log2 enrichment (interaction score)
GGCUAGAACUAGUGGAUCCCCCGGCGCCCGGCGGCUCGAGCCCGGGUAAGUGUAAAUAGUCUGCAUGCCGCCGGGCGCCAUGCCUGCAGGUCGACUCUAGAAAACAUG,binding signal,PUM1 PUF domain R4-GWW,3.18 log2 enrichment (interaction score)
same,binding signal,PUM1 PUF domain R4-CYP,5.36 log2 enrichment (interaction score)
same,binding signal,PUM1 PUF domain R4-RNY,3.7 log2 enrichment (interaction score)
same,binding signal,PUM1 PUF domain R4-SWP,5.57 log2 enrichment (interaction score)
GGCUAGAACUAGUGGAUCCCCCGGCGCCCGGCGGCUCGAGCCCGGGUAAGUGUGAAUAGUCUGCAUGCCGCCGGGCGCCAUGCCUGCAGGUCGACUCUAGAAAACAUG,binding signal,PUM1 PUF domain R5-QCS,3.56 log2 enrichment (interaction score)
GGCUAGAACUAGUGGAUCCCCCGGCGCCCGGCGGCUCGAGCCCGGGUAAGUGUAUAUAGUCUGCAUGCCGCCGGGCGCCAUGCCUGCAGGUCGACUCUAGAAAACAUG,binding signal,PUM1 PUF domain R4-SNR,2.9 log2 enrichment (interaction score)
same,binding signal,PUM1 PUF domain R4-SWP,5.26 log2 enrichment (interaction score)
GGCUAGAACUAGUGGAUCCCCCGGCGCCCGGCGGCUCGAGCCCGGGUAAGUGUAAAUUGUCUGCAUGCCGCCGGGCGCCAUGCCUGCAGGUCGACUCUAGAAAACAUG,binding signal,PUM1 PUF domain R1-ARR,1.97 log2 enrichment (interaction score)
GGCUAGAACUAGUGGAUCCCCCGGCGCCCGGCGGCUCGAGCCCGGGUAAGUGUUAAUAGUCUGCAUGCCGCCGGGCGCCAUGCCUGCAGGUCGACUCUAGAAAACAUG,binding signal,PUM1 PUF domain R5-MHA,4.69 log2 enrichment (interaction score)
same,binding signal,PUM1 PUF domain R5-QCS,0.61 log2 enrichment (interaction score)
GGCUAGAACUAGUGGAUCCCCCGGCGCCCGGCGGCUCGAGCCCGGGUAAGUGUACAUAGUCUGCAUGCCGCCGGGCGCCAUGCCUGCAGGUCGACUCUAGAAAACAUG,binding signal,PUM1 PUF domain R4-GWW,0.85 log2 enrichment (interaction score)
same,binding signal,PUM1 PUF domain R4-CYP,6.17 log2 enrichment (interaction score)
same,binding signal,PUM1 PUF domain R4-SNR,2.06 log2 enrichment (interaction score)
GGCUAGAACUAGUGGAUCCCCCGGCGCCCGGCGGCUCGAGCCCGGGUAAGUGUAAAUCGUCUGCAUGCCGCCGGGCGCCAUGCCUGCAGGUCGACUCUAGAAAACAUG,binding signal,PUM1 PUF domain R1-ARR,2.95 log2 enrichment (interaction score)
GGCUAGAACUAGUGGAUCCCCCGGCGCCCGGCGGCUCGAGCCCGGGUAAGUGUAAUUAGUCUGCAUGCCGCCGGGCGCCAUGCCUGCAGGUCGACUCUAGAAAACAUG,binding signal,PUM1 PUF domain R3-RCN,2.71 log2 enrichment (interaction score)
GGCUAGAACUAGUGGAUCCCCCGGCGCCCGGCGGCUCGAGCCCGGGUAAGUGUAAAUGGUCUGCAUGCCGCCGGGCGCCAUGCCUGCAGGUCGACUCUAGAAAACAUG,binding signal,PUM1 PUF domain R1-ARR,0.69 log2 enrichment (interaction score)
